Shown are actives, neighbours in structure and some others; about 11% of the full set was active somewhere.
HP1b binding inh – HTS for Inhibitors of HP1-beta Chromodomain Interactions with Methylated Histone Tails. AlphaScreen HP1-beta / biotin-H3K9me3 peptide binding. Potency, µM (series often up to 114 µM), actives largely listed as inhibitors. hit rate 0.56% among 390,000. AID 540317, 2011; also: nearly all actives have a fitted effect of over 70% in size
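Compound inhibition of the preformed complex between 50 nM HP1-beta and 50 nM biotinylated H3K9me3 peptide was read by AlphaScreen. Buffer was PBS pH 7.4 with 0.01% Tween-20. Incubations ran 30 min at room temperature, with 10 ug/mL donor/acceptor beads.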
G9a inh – qHTS Assay for Inhibitors of Histone Lysine Methyltransferase G9a; Histone-lysine N-methyltransferase EHMT2 (Homo sapiens), Q96KQ7; AID 504332, 2011; hit rate 8.8% among 350,000; G9a H3K9 monomethylation, AlphaScreen, 2 h; Potency, µM (doses to about 102 µM), actives largely listed as inhibitors; also: nearly all actives have a fitted effect of over 75% in size
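Enzyme 20 nM + cpd, 15 min RT; add b-H3K9 pep 500 nM / SAM 20 uM; 2 h RT; anti-H3K9me1 Ab 0.5 ug/mL + SA donor / anti-rabbit acceptor beads 20 ug/mL each, 10 min; AlphaScreen read.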
L3MBTL1 block – qHTS Assay for the Inhibitors of L3MBTL1. AID 485360, 2010. Potency, µM (titrated, usually from 57.1 µM), hits mostly inhibitors. Lethal(3)malignant brain tumor-like protein 1 (Homo sapiens), Q9Y468. AlphaScreen L3MBTL1–H3K9me1 peptide binding. hit rate 0.66% among 230,000; also: nearly all actives have a fitted effect of over 60% in size
Target sequence (Q9Y468 whole entry, looked up): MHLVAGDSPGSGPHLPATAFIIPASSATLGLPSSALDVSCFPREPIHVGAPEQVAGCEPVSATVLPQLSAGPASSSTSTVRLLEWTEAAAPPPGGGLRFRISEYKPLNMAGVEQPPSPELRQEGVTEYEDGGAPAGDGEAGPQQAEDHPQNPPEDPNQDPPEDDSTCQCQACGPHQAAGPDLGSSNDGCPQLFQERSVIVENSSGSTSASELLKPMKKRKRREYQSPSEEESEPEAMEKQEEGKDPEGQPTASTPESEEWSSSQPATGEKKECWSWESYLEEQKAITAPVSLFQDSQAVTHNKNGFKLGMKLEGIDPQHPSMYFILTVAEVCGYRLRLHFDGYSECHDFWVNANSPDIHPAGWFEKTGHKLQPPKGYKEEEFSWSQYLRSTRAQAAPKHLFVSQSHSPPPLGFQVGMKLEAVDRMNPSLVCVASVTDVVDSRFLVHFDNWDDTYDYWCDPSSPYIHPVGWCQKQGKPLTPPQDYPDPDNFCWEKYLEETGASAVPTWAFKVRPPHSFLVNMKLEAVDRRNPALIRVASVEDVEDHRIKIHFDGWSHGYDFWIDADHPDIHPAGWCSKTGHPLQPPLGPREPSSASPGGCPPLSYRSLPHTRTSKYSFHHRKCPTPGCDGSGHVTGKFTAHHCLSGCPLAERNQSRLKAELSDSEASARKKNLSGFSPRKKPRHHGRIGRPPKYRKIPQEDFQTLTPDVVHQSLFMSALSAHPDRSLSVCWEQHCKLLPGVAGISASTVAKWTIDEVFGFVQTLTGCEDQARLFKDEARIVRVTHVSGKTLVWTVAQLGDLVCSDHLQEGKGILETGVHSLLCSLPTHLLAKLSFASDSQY
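L3MBTL1 50 nM + b-AHA-H3(1-15)K9me1 75 nM, 30 min RT; compound added, 30 min RT; streptavidin donor/Ni-chelate acceptor beads 10 ug/mL each final, 30 min RT dark; AlphaScreen read.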
JMJD2A Tudor inh – qHTS Assay for Inhibitors of JMJD2A-Tudor Domain. AID 504339, 2011. AlphaScreen JMJD2A-Tudor / H3K4me3 peptide binding. hit rate 4.4% among 390,000. Potency, µM (top dose mostly 114 µM), most hits filed as inhibitors. Lysine-specific demethylase 4A (Homo sapiens), O75164; also: nearly all actives have a fitted effect of over 50% in size
BAZ2B block – qHTS Assay for Inhibitors of BAZ2B; hit rate 4.4% among 360,000; AlphaScreen BAZ2B-H3K14Ac peptide displacement; AID 504333, 2011; Potency, µM (doses to about 114 µM), hits mostly inhibitors; Bromodomain adjacent to zinc finger domain protein 2B (Homo sapiens), Q9UIF8; also: nearly all actives have a fitted effect of over 60% in size
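In this displacement format the biotinylated H3(5-23) peptide acetylated at Lys14 serves as ligand at 50 nM, with BAZ2B at 50 nM in PBS pH 7.4 containing 0.01% Tween-20. Donor and acceptor beads are 10 ug/mL final.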
Each line names hits and unclear results; the compound was inactive in the other large screens. Calls follow the shape of the dose curve; as a rule, active = well fitted inhibition curve with a large enough effect; inconclusive = small, poorly fitted or top-dose-only effect; inactive = no such curve, though single readings can be large or run the other way.

CCCn1c(-c2ccc(S(=O)(=O)N3CCOCC3)cc2)csc1=Nc1ccc(OCC)cc1	HP1b binding inh inconclusive, G9a inh 13µM, JMJD2A Tudor inh inconclusive, BAZ2B block inconclusive (no result: L3MBTL1 block)
NC(=O)c1ccc[n+](Cc2ccccc2)c1	G9a inh 71µM, L3MBTL1 block inconclusive
CCCS(=O)(=O)c1nc(S(=O)(=O)c2ccc(C)cc2)c(NCc2ccccc2Cl)s1	none (no result: L3MBTL1 block)
COc1ccc(/C=C2/SC(=S)N(CC(=O)O)C2=O)cc1OCc1ccc(Cl)cc1	JMJD2A Tudor inh inconclusive, BAZ2B block inconclusive (no result: G9a inh)
O=c1c(N=Nc2ccc(O)cc2)c(-c2ccccc2)[nH]n1-c1ccc([N+](=O)[O-])cc1	G9a inh 7.1µM, JMJD2A Tudor inh inconclusive
CN(C)c1ccc(C(CNC(=O)c2ccc(C#N)cc2)c2c[nH]c3ccccc23)cc1 (stereo unspecified)	HP1b binding inh inconclusive, G9a inh 10µM, L3MBTL1 block inconclusive, JMJD2A Tudor inh 39.8µM, BAZ2B block 20µM
CCC1Sc2ccc(S(=O)(=O)CCC(=O)Nc3ccc(C(=O)OC)cc3)cc2NC1=O (stereo unspecified)	HP1b binding inh inconclusive, JMJD2A Tudor inh 20µM, BAZ2B block inconclusive (no result: L3MBTL1 block)
CCC(=O)N1CCc2cc(Br)cc(S(=O)(=O)NCCc3ccc(OC)c(OC)c3)c21	none (no result: L3MBTL1 block)
CC(=O)N(/C=C1\SC(=S)N(c2ccccc2)C1=O)c1ccccc1	G9a inh inconclusive, JMJD2A Tudor inh inconclusive, BAZ2B block inconclusive
COc1ccc(C2=Nc3ccccc3N(CC(=O)Nc3cccc(C(C)=O)c3)C(=O)C2)cc1	JMJD2A Tudor inh inconclusive (no result: L3MBTL1 block)
COc1cccc(-n2cn[nH]c2=S)c1	G9a inh 12.6µM, JMJD2A Tudor inh inconclusive (no result: L3MBTL1 block)
CC1(C)CC(=O)C(=CN2CCN(C(=O)c3ccco3)CC2)C(=O)C1	G9a inh inconclusive
CC1(C)Oc2ccc3ccc(=O)oc3c2/C(=C/Nc2ccccc2)C1=O	G9a inh 71µM, JMJD2A Tudor inh inconclusive, BAZ2B block inconclusive (no result: L3MBTL1 block)
COc1ccccc1N1CCN(Cc2cc(Br)c(O)c3ncccc23)CC1	G9a inh 8.9µM, JMJD2A Tudor inh 40µM, BAZ2B block 13µM (no result: L3MBTL1 block)
CCCC1=C/C(=C/c2ccc(-c3ccccc3OC)o2)C(=O)O1	G9a inh 28.2µM, JMJD2A Tudor inh inconclusive, BAZ2B block 39.8µM
O=C(/C=C/c1ccco1)N1CCC(Cc2ccccc2)CC1	G9a inh 31.6µM, JMJD2A Tudor inh 50.1µM, BAZ2B block 50.1µM
CC(NC(=O)CSc1nc(-c2cccc(Cl)c2)nc2cc(=O)[nH]n12)c1nc2ccccc2n1C (stereo unspecified)	none (no result: L3MBTL1 block)
Cc1occc1C(=O)Nc1c(F)c(F)c(F)c(F)c1F	G9a inh 14.1µM (no result: L3MBTL1 block)
CCCNS(=O)(=O)c1ccc(CCC(=O)N2CCCCC2)cc1	HP1b binding inh inconclusive, JMJD2A Tudor inh 20µM
COC(=O)c1cccc(NC(=O)CN2CCc3ccccc3C2)c1	none
COc1cccc(OCCCCN2CCCCC2)c1	G9a inh inconclusive, JMJD2A Tudor inh 8.91µM, BAZ2B block inconclusive
COc1ccccc1CNC(=O)C/C(C)=N/NC(=O)COc1ccc(C)cc1Br	none
Nc1c(C(=O)Nc2ccccc2Cl)nnn1Cc1cccc(Cl)c1	none (no result: L3MBTL1 block)
O=C(CSc1ccsc1[N+](=O)[O-])NCCc1ccc(Cl)cc1	none
CC(=O)N[C@@H](C=O)[C@@H](O)[C@H](O)[C@H](O)CO	none (no result: HP1b binding inh, L3MBTL1 block, JMJD2A Tudor inh, BAZ2B block)
COc1cc(/C=N/NC(=O)c2ccncc2)ccc1OCC(=O)Nc1ccccc1	none (no result: L3MBTL1 block)
COc1ccc(NC(=S)NNC(=O)c2ccc(S(=O)(=O)N3CCOCC3)cc2)cc1	G9a inh 40µM
CCN1CCN(CCNC(=O)c2ccc(/C=C3/Sc4ccccc4N(Cc4cccc(Cl)c4)C3=O)cc2)CC1	HP1b binding inh inconclusive, G9a inh 40µM, JMJD2A Tudor inh 22µM (no result: L3MBTL1 block)
COc1ccccc1C(=O)NC(=O)CSc1nncn1C(C)C	none
Cc1cc(C)c2sc(N(CCCN(C)C)C(=O)c3ccc(S(=O)(=O)N4CCCc5ccccc54)cc3)nc2c1	G9a inh 45µM, JMJD2A Tudor inh 40µM, BAZ2B block 11µM
COc1ccc(-c2nnc3ccc(SC(C(C)=O)C(C)=O)nn23)cc1OC	G9a inh 2.24µM, JMJD2A Tudor inh 20µM (no result: BAZ2B block)
CNS(=O)(=O)c1ccc(NCC2COc3ccccc3O2)c([N+](=O)[O-])c1 (stereo unspecified)	G9a inh 15.8µM, BAZ2B block 50.1µM
CN(/N=C/c1cc([N+](=O)[O-])ccc1O)c1ccccc1	none
O=C(NCCCN1CCOCC1)c1cc2c(=O)[nH]c3ccccc3c2s1	none
COc1ccc(NC(=O)CSc2nc(-c3ccco3)nc3cc(=O)[nH]n23)cc1Cl	JMJD2A Tudor inh 45µM, BAZ2B block 79µM (no result: L3MBTL1 block)
CCOc1ccc(OCC)c(C2C(C#N)=C(N)N(c3cccnc3)C3=C2C(=O)CC(C)(C)C3)c1 (stereo unspecified)	G9a inh 50µM, BAZ2B block inconclusive
Cc1[nH]c(=S)c(C#N)c(C)c1CCC#N	G9a inh 2.8µM, JMJD2A Tudor inh 20µM (no result: L3MBTL1 block)
Cc1ccc(NC2CCCN(C(=O)c3cccs3)C2)cc1C (stereo unspecified)	G9a inh 35µM (no result: L3MBTL1 block)
CCOc1ccccc1NC1=C(OC)C(=O)C(Nc2ccccc2OCC)=C(OC)C1=O	HP1b binding inh 8.9µM, JMJD2A Tudor inh 7.1µM (no result: G9a inh, L3MBTL1 block, BAZ2B block)
O=C(NCc1ccccc1)c1ccc(CNS(=O)(=O)c2ccc(Br)cc2)cc1	none (no result: L3MBTL1 block, BAZ2B block)
CCNS(=O)(=O)c1ccc(NC(=O)c2ccccc2SCCOC)cc1	G9a inh 16µM
O=C(O)c1ccc2c(c1Nc1ccccc1)C(=O)c1ccccc1C2=O	HP1b binding inh 39.8µM, G9a inh 39.8µM, JMJD2A Tudor inh 50.1µM, BAZ2B block inconclusive
Cc1cccc(Cn2cc3c(=O)n(CC(=O)Nc4ccc(C)c(F)c4)nc-3c3cc(F)ccc32)c1	none (no result: L3MBTL1 block)
O=C1NC(c2ccc(Cl)cc2)=COc2ccccc21	none
COC(=O)C1CCN(Cc2cc(=O)oc3cc(C)c(Cl)cc23)CC1	none (no result: L3MBTL1 block)
CCOc1ccc(S(=O)(=O)c2cn(Cc3ccccc3C)c3ccc(OC)cc3c2=O)cc1	none (no result: L3MBTL1 block)
Cc1ccc(NC(=O)CNC(=O)OCc2ccccc2)cc1C	JMJD2A Tudor inh 56µM
CC(=O)Nc1cccc(-c2nc3ccccc3s2)c1	none (no result: G9a inh)
CCNC(=S)N(CCc1c(C)[nH]c2ccc(Cl)cc12)Cc1ccco1	G9a inh inconclusive (no result: L3MBTL1 block, BAZ2B block)
